Assay [1] deals with Sentrin-specific protease 8 (Homo sapiens) (UniProt Q96LD8). The assay is described as follows: human SENP8 peptidase blockers, hit retest – biochemical, luminescence, single concentration, confirmation (AID 488912;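 active = mean inhibition across replicates above about 50%, limit read from the data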). To be noted: Recombinant SENP8, Z-RLRGG-aminoluciferin luminescence, 60 min; at 12.5 µM; stronger effect = higher value.
Assay [2] deals with Sentrin-specific protease 6 (Homo sapiens) (UniProt Q9GZR1). The assay is described as follows: inhibition of human SENP6 catalytic domain – biochemical, luminescence, single concentration, confirmation (AID 488915). To be noted: recombinant SENP6, Z-RLRGG-aminoluciferin luminescence; at 12.5 µM; stronger effect = higher value.
The target of assay [3] is Sentrin-specific protease 7 (Homo sapiens) (UniProt Q9BQF6). The assay is described as follows: human SENP7 peptidase blockers, hit retest – biochemical, luminescence, single concentration, confirmation (AID 488917). To be noted: recombinant SENP7, Z-RLRGG-aminoluciferin luminescence, 40 min; at 12.5 µM; stronger effect = higher value.
Assay [4] concerns the target Caspase-3 (Homo sapiens) (UniProt P42574). The assay is described as follows: human caspase-3 activity blockade, out-of-family – biochemical, single concentration, selectivity assay for SENP inhibitor project, confirmation (AID 488918;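 active = mean inhibition above about 50%, limit read from the data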;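 note: plate controls were enzyme with DMSO for no effect and wells without caspase-3 for full effect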). Conditions: purified caspase-3, Z-DEVD-aminoluciferin luminescence, 60 min; at 12.5 µM; stronger effect = higher value.
Assay [5] is described as follows: Ultra-Glo luciferase signal interference – biochemical, single concentration, SENP8 reaction pre-completed, artefact control for SENP inhibitor project, confirmation (AID 488919;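 active = mean inhibition above about 50% when retested at one dose, limit read from the data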;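 note: plate controls were DMSO wells with completed reaction for no effect and substrate without enzyme for full effect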). To be noted: Pre-incubated SENP8/Z-RLRGG-aminoluciferin, luciferase luminescence interference; at 12.5 µM; stronger effect = higher value.
For assay [6], the target named is Tumor necrosis factor receptor superfamily member 10B (Homo sapiens) (UniProt O14763). The assay is described as follows: viability loss of caspase-8 NB7 cells with TRAIL – with/without TRAIL, luminescence panel, confirmation (AID 651596; in the data active = activity above about 50%). Conditions: NB7 neuroblastoma + caspase-8, TRAIL sensitization, NB7 Caspase-8, with TRAIL, mean of runs, at 10 µM, stronger effect = higher value.

Test in assay [7]: as above
Conditions: NB7 neuroblastoma + caspase-8, without TRAIL, NB7 Caspase-8, without TRAIL, mean of runs, at 10 µM.

The target of assay [8] is Protein Mdm4 (Homo sapiens) + E3 ubiquitin-protein ligase Mdm2 (Homo sapiens) (UniProt O15151+Q00987). The assay is described as follows: human Mdm2/MdmX binding disruption – cell-based, luminescence, single concentration, set 2, confirmation (AID 504601;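 active = mean inhibition of the luminescence signal across two replicates at or above 26 percent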). To be noted: SaOS-2 split-luciferase Mdm2/MdmX complementation, at 8 µM, stronger effect = higher value.
Assay [9] in a line: apoptosome-driven caspase-3 activation blockers – biochemical, fluorescence, DEVD-Rh110, 20 µM, confirmation (AID 504614;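 active = mean inhibition of at least 40% at 20 µM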;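 note: plate controls were DMSO wells for no effect and DEVD-CHO caspase inhibitor control wells for full effect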). To be noted: reconstituted apoptosome, caspase-3 DEVD-Rh110 fluorescence; at 20 µM; stronger effect = higher value.
Assay [10] can be described thus: detection-step artefacts after completed caspase reaction – biochemical, fluorescence, Rh110, 20 µM, artefact control for Apaf-1 inhibitor project, confirmation (AID 504615;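 active = signal rise of 40% or more at 20 µM, treated as a fluorescence artifact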). Conditions: quenched caspase reaction, at 20 µM, stronger effect = higher value.
Assay [11] can be described thus: fluorescence interference of Apaf-1 inhibitor hits, dose response, artefact control for Apaf-1 inhibitor project (AID 588538; call rule not given here). Conditions: fluorescence interference counterscreen, Apaf-1 assay format.
Assay [12] concerns the target COP9 signalosome complex subunit 5 (Homo sapiens) (UniProt Q92905). The assay is described as follows: blockers of CSN-driven cullin deneddylation – biochemical, fluorescence polarization, single concentration, SCF-Nedd8OG substrate, confirmation (AID 720654; in the data active = inhibition above about 50%;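 note: 0% = DMSO with enzyme and 100% = no enzyme wells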). To be noted: Csn5 deneddylation of SCF-Nedd8OG, 90 min, at 16.6 µM, stronger effect = higher value.
Assay [13] concerns the target 72 kDa type IV collagenase (Homo sapiens) (UniProt P08253). The assay is described as follows: human MMP-2 inhibitors, single-point check – biochemical, fluorescence, single concentration, counter-screen for CSN deneddylation inhibitor project, confirmation (AID 720655;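 active = corrected plate-normalized z-score of 5 or more, or -5 or less, or inhibition of 15% or more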;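 note: plate controls were DMSO wells with enzyme for no effect and buffer wells lacking MMP-2 for full effect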). Conditions: recombinant MMP-2, FRET substrate fluorescence, 60 min; at 16.6 µM.
Assay [14] addresses Prothrombin (Bos taurus) (UniProt P00735). The assay is described as follows: thrombin cleavage blockers, FP readout – biochemical, fluorescence polarization, single concentration, counter-screen for CSN deneddylation inhibitor project, confirmation (AID 720656;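 active = inhibition at or above a set limit, with a fluorescence interference ratio between 0.5 and a set maximum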). To be noted: bovine thrombin cleavage of Ub4-pepOG, at 16.6 µM, stronger effect = higher value.

Molecules are shown by their SMILES. The list shows a part of the results. Activity calls are given as the source filed them.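 Rule for the calls, unless noted: active = mean inhibition above about 50% in the one-dose retest (limit read from the data); inactive = the rest.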

Sentrin-specific protease 7 (Homo sapiens), sequence (Q9BQF6 706-1050 limits assumed): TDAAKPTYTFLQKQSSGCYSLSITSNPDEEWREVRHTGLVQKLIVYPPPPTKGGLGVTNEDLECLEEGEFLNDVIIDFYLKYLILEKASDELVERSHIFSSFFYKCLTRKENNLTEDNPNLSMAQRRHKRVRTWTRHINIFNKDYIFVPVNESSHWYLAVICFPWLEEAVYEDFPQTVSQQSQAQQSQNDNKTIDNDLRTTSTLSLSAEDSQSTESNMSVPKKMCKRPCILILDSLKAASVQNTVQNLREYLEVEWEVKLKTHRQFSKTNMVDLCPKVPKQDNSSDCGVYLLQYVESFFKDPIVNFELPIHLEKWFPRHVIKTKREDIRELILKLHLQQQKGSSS
Sentrin-specific protease 6 (Homo sapiens), sequence (Q9GZR1 628-1112 limits assumed): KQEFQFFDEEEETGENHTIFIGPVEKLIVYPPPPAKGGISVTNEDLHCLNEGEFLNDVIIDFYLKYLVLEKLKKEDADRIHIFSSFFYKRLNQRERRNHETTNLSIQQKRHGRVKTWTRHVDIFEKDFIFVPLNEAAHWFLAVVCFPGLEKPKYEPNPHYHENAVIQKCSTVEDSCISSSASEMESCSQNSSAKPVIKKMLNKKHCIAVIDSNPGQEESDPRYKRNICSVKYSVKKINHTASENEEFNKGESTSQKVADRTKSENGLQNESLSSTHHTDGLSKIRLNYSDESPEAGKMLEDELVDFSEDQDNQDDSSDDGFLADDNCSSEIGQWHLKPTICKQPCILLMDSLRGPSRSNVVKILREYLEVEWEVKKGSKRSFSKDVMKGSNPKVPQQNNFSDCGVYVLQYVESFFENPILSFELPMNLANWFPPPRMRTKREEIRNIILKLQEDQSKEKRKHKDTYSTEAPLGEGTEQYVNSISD
Sentrin-specific protease 8 (Homo sapiens), sequence (Q96LD8 whole entry, looked up, the tested form may be a part): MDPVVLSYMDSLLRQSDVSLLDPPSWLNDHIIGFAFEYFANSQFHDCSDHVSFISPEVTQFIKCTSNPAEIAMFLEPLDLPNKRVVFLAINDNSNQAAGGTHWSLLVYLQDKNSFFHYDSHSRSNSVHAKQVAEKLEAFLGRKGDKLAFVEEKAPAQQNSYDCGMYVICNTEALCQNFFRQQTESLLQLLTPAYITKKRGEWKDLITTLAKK
Protein Mdm4 (Homo sapiens) + E3 ubiquitin-protein ligase Mdm2 (Homo sapiens), sequence (O15151 whole entry, looked up): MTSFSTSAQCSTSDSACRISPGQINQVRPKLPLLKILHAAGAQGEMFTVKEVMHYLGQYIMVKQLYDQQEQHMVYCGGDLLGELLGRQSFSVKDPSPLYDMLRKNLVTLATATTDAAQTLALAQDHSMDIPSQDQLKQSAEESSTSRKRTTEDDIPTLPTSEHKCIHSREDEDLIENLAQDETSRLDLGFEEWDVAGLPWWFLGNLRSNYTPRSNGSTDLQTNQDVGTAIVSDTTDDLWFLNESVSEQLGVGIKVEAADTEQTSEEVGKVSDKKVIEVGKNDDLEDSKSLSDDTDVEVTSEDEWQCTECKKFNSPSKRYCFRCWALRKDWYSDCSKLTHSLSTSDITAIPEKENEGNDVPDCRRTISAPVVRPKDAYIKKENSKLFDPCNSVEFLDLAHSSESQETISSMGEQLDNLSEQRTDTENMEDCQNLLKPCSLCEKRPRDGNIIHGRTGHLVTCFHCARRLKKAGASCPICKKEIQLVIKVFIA
Protein Mdm4 (Homo sapiens) + E3 ubiquitin-protein ligase Mdm2 (Homo sapiens), sequence (Q00987 whole entry, looked up): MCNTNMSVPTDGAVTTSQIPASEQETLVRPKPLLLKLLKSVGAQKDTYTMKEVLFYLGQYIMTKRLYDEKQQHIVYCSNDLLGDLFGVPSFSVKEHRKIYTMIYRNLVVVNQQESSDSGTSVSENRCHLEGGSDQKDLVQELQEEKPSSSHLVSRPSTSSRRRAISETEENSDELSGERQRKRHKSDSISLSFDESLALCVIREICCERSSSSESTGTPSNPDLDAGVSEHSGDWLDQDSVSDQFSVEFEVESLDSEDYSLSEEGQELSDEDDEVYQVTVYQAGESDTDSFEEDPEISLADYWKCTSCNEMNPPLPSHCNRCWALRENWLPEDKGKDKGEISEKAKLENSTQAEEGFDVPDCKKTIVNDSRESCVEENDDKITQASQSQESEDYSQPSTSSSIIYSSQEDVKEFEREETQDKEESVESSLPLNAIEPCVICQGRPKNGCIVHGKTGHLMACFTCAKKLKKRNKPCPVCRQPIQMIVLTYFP
Tumor necrosis factor receptor superfamily member 10B (Homo sapiens), sequence (O14763 whole entry, looked up): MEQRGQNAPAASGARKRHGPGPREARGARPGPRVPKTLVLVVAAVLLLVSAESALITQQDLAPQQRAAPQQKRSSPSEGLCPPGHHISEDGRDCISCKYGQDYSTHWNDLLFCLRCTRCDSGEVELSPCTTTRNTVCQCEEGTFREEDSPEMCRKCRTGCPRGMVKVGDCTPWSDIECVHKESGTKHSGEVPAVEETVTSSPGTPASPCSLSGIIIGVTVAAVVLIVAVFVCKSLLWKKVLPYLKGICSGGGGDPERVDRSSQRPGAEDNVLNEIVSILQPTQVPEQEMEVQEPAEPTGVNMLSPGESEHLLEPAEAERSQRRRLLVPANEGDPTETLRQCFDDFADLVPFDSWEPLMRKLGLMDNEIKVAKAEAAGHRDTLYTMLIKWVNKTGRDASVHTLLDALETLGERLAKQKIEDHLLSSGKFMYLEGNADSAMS
Caspase-3 (Homo sapiens), sequence (P42574 28-227 limits assumed): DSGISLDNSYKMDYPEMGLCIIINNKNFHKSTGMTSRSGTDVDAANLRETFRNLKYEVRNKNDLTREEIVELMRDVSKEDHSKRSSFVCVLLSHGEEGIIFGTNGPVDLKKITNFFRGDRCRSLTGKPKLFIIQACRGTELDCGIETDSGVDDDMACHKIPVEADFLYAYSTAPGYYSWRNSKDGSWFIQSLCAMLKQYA
Prothrombin (Bos taurus), sequence (P00735 whole entry, looked up): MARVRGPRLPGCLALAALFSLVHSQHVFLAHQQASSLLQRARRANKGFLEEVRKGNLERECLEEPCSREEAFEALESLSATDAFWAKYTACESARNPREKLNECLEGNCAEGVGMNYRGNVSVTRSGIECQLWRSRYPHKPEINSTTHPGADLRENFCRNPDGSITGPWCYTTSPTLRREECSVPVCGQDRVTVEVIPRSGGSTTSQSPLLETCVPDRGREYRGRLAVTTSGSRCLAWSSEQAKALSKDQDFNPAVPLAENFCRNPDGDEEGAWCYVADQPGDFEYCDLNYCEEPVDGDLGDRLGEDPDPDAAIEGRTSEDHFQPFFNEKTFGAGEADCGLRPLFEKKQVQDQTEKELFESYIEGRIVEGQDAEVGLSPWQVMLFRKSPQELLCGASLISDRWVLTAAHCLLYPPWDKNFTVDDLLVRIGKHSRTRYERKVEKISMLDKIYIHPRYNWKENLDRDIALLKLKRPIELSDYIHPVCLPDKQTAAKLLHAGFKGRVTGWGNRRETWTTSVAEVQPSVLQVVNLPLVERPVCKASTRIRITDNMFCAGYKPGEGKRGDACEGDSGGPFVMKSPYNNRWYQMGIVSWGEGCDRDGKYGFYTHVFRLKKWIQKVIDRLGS
COP9 signalosome complex subunit 5 (Homo sapiens), sequence (Q92905 whole entry, looked up, one chain of several): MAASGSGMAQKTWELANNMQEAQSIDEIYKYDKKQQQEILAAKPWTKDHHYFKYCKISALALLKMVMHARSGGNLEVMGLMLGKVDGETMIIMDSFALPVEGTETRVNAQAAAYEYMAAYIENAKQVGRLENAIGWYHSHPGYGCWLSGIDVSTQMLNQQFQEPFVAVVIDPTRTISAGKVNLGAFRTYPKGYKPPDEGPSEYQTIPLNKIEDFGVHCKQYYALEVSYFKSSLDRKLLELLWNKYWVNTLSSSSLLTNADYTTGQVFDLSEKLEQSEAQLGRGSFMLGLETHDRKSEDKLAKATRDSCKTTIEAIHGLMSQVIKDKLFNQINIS
72 kDa type IV collagenase (Homo sapiens), sequence (P08253 whole entry, looked up): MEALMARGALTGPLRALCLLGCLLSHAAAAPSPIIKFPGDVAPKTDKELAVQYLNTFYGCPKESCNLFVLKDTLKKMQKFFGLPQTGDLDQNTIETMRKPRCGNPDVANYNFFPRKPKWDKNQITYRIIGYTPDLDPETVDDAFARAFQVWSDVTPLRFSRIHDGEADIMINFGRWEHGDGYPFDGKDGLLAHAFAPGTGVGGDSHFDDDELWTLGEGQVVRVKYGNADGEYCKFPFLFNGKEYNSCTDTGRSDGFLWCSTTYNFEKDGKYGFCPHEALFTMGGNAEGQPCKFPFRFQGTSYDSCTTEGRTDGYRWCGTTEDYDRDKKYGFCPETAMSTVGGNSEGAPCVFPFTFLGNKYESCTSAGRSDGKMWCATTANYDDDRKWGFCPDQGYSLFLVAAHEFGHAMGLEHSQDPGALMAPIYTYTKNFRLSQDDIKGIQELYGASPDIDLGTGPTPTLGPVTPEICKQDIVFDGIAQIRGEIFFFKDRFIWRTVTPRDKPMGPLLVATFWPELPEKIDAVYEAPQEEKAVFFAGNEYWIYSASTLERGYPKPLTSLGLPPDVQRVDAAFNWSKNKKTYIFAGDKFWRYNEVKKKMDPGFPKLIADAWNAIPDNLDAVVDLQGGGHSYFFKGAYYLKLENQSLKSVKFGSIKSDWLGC

On to `Cc1cnc(NC(=O)c2ccccn2)s1`, for which the inhibition in assay [1] is 74.2% (active); in assay [2], 75.6% (active); in assay [3], 92.3% (active); in assay [4], 91.7% (active); in [5] it was 67.2% (active). For the same compound, the activity is 63.5% in assay [6] and 64.5% in [7].

Take `CC[C@]1(C(=O)OC)[C@H]2C(=O)N(Cc3ccccc3)C(=O)[C@H]2[C@H]2CN=C(SCc3ccc(C#N)cc3)N21`: the inhibition in assay [8] was 102% (active).

In the case of `O=C1[C@H]2[C@@H](c3ccc(F)cc3)N3C(=O)N(c4ccc(C(F)(F)F)cc4)C(=O)[C@@]3(Cc3ccccc3)[C@H]2C(=O)N1C1CCCCC1`, the inhibition in [8] was 101% (active).

As for `O=C(/C=C/c1ccc2c(c1)OCCO2)c1ccc(O)cc1`, the inhibition in assay [1] was 68.6% (active); in assay [2] it was 59% (active); in [3], 72.1% (active); in [4] it was 54.3% (active); in assay [5], 86.9% (active). The activity is 41% in [6] and 45.6% in assay [7].

For the compound `COc1cccc(NC(=O)[C@H](Cc2c[nH]c3ccccc23)NC(=O)[C@@H]2Cc3ccccc3CN2)c1`, the inhibition in assay [8] was 98.2% (active).

Consider `Cn1c(NC(=O)c2ccccc2)nc2ccccc21`, for which the inhibition was 55.5% (active) in [1]; 61.6% (active) in assay [2]; 89.8% (active) in assay [3]; 83.7% (active) in [4]; 65.2% (active) in assay [5]. The activity was 50.4% in [6] and 61.1% in [7].

Take `O=C(CCCN1C(=O)/C(=C/c2ccccc2)SC1=S)Nc1ccc(O)cc1`: in assay [8], the inhibition is 80.2% (active).

As to `CC(=O)Nc1cccc(C(=O)OCC(=O)c2ccc3c(c2)OCO3)c1`, the inhibition in [1] is 84.2% (active); in assay [2], 83.1% (active); in [3], 51.3% (active); in [4], 85.2% (active); in [5] it was 80.8% (active). Further, the activity in assay [6] is 70.3%; in assay [7], 60.6%.

In the case of `O=C(Nc1ccc(Cl)cn1)c1ccc2c(c1)OCCO2`, the inhibition was -5.1% (inactive) in assay [1]; 71.4% (active) in assay [2]; 92.9% (active) in assay [3]; 82.8% (active) in assay [4]; 76.4% (active) in assay [5]. Further, the activity in assay [6] was determined as 67.6%; in assay [7] it was 71.8%.

On to `CC(C)n1cnc2c(NCc3ccccc3)cc(OCC3CCN(C)CC3)cc21`, for which the inhibition was 57.7% (active) in assay [1]; 75.3% (active) in [2]; 35.5% (inactive) in assay [3]; 6.2% (inactive) in [4]; -4.2% (inactive) in [5]; 78.1% (active) in assay [9]. The activation (fluorescence interference) in [10] is -0.65% (inactive). Also, the IC50 in assay [11] is > 100 µM (inactive).

For `CCN1C(=O)c2cccc3c(N)ccc1c23`, the inhibition in assay [1] was 22% (inactive); in [2], 41.5% (inactive); in [3] it was 15.6% (inactive); in assay [4], 2.1% (inactive); in assay [5], -6.4% (inactive); in assay [9], 70.1% (active). Moreover, in [10], the activation (fluorescence interference) was 2.39% (inactive). Further, the IC50 in [11] is > 100 µM (inactive).

With `COc1cc(/C=C(\C#N)c2nc3ccccc3[nH]2)ccc1O`, the inhibition in [1] is 95.1% (active); in assay [2] it was 95.1% (active); in [3], 101% (active); in assay [4], 93.4% (active); in [5] it was 66.5% (active); in [12] it was 78.1% (active). Further, the inhibition is -18.3% (inactive) in assay [13] and 62.2% (active) in assay [14].
